# Inconclusive results are not listed. The source made the active and inactive calls. Calls come from the whole dose curve; as a rule, active = well fitted inhibition curve with a large enough effect in the polarisation, with a control signal flat (not every such curve was filed as active); inconclusive = small, poorly fitted or top-dose-only effect, or effect the other way, or a change in a side signal; inactive = no such curve, though single readings can be large or run the other way; the % refers to the polarisation.
# Molecular target: Menin (Homo sapiens) (UniProt O00255)
# Sequence (O00255 whole entry, looked up): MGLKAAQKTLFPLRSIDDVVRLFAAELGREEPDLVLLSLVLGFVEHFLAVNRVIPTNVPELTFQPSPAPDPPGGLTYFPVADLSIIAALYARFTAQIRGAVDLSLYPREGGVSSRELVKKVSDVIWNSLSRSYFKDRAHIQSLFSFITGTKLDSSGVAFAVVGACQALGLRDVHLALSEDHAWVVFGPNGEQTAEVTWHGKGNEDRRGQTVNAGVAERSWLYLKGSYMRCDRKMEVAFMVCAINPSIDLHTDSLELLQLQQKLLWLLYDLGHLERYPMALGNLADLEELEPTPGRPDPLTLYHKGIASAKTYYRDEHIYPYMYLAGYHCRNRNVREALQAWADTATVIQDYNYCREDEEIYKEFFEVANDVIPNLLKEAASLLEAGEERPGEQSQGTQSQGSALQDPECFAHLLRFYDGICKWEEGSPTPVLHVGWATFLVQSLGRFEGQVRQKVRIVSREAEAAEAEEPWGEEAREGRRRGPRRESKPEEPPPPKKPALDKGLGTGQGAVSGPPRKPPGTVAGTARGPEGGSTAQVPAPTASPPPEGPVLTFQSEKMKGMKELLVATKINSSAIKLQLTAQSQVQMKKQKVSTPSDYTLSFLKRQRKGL
# Test: Confirmation of Inhibitors Targeting the Menin-MLL Interaction in MLL Related Leukemias: Competition With Fluorescein Labeled MLL-derived Peptide
# Details: Fluorescence polarization, fluorescein-MLL peptide displacement from menin; series mostly up to 100 µM
# Description: qHTS Assay for Inhibitors Targeting the Menin-MLL Interaction in MLL Related Leukemias
# NIH Chemical Genomics Center [NCGC]
# NIH Molecular Libraries Probe Centers Network [MLPCN]
# Assay Submitter (PI): Jolanta Grembecka, Tomasz Cierpicki, University of Virginia
# Translocations of the MLL (Mixed Lineage Leukemia) gene are frequently found in human leukemias affecting both children and adults. Fusion of MLL to one of more than 60 genes results in generation of oncogenic proteins upregulating Hox genes, which are vital to blood cell development. Patients harboring fusion of the MLL gene suffer from aggressive leukemias and respond poorly to available therapies. All of the oncogenic fusion proteins have a preserved N-terminal fragment of MLL that has been identified to interact with menin. It has been recently discovered that association with menin is critical to the leukemogenic activity of the MLL fusion oncoproteins. Selective targeting of the menin-MLL interaction could provide an attractive therapeutic approach to develop novel drugs for MLL-related leukemias. Small molecules blocking the menin-MLL interaction should reverse the oncogenic potential of MLL fusion proteins.
# We have developed and optimized a fluorescence polarization-based assay for the identification of Menin-MLL inhibitors. The assay was run employing two different MLL-derived peptides. The present assay uses a 12 amino acid peptide labeled with fluorescein at its N-terminus. This peptide consists of the menin high affinity binding motif from MLL and is potently bound by menin. Another peptide with a mutated sequence, labeled with Texas Red, was used in parallel as a less stringent screen for inhibitors.
# The present assay was run to confirm the activity of hits from the primary screen.
# The Menin protein, the MLL-wild type (w.t.) derived peptide (N-terminal 12 amino acids), the MLL-derived peptide labeled with Texas Red and the MLL-w.t. peptide labeled with Fluorescein were kindly supplied by laboratory of Dr. Jolanta Grembecka, University of Virginia. All protein and peptide solutions were stored in single use aliquots at -80C. The Eu3+ Cyrptate-conjugated mouse monoclonal antibody anti-6 Histidine (Eu3+-AB) and the Streptavidin-XL665 conjugate (XL665) were purchased from Cisbio International (Bedford, MA). All antibody and XL665 conjugate solution stocks were stored in single use aliquots at -20C. The Buffer components for all assays were purchased from Sigma-Aldrich (St. Louis, MO) and Invitrogen (Carlsbad, CA).
# 1. FP reaction buffer: 50 mM Tris-HCl pH 7.5, 50 mM NaCl, 1mM DTT.
# Before use, 0.05% BSA is added.
# 2. Menin protein, MLL-w.t. labeled with fluorescein, MLL-mutant peptide labeled with texas red.
# Stored in singe use aliquots at -80C.
# 3. MLL-w.t. unlabeled peptide as positive control: 10 uM final in FP buffer.
# 1. Prepare Menin at 200 nM, MLL-w.t.-fluorescein at 25 nM, and MLL-mutant-texas red at 50 nM mixture in FP buffer.
# 2. Prepare Menin at 200 nM, MLL-w.t.-fluorescein at 25 nM, MLL-mutant-texas red at 50 nM, and 10 uM MLL-w.t. unlabeled mixture in FP buffer.
# 3. Prepare MLL-w.t.-fluorescein at 25 nM and MLL-mutant-texas red at 50 nM mixture in FP buffer.
# 3. Dispense 4 ul per well of reagent in step 1 in columns 2, 4 - 48 in a black 1536 well plate, dispense 4 ul per well of reagents from steps 2 and 3 in columns 1 and 3 respectively. Incubate plate at ambient for 15 minutes.
# 4. Transfer 23 nl per well of compound to plate and incubate at ambient for 1 hr.
# 5. Read fluorescence polarization for each label using the PerkinElmer Envision.
# Envision protocol for fluorescein: FITC FP Dual Enh Mirror, Excitation filter 480, Emission filter (1) P-pol 535, Emission filter (2) S-pol 535
# Envision protocol for texas red: FP Dual Enh Mirror, Excitation filter 555, Emission filter (1) P-pol 632, Emission filter (2) S-pol 632
row,Structure (SMILES),outcome
1,O=C(N/N=C/c1cn(-c2cccs2)nc1-c1ccccc1)c1ccccc1O,inactive
2,COc1cc(OC)cc(C(=O)N/N=C/c2ccc(OC)c(COc3ccc4ccccc4c3)c2)c1,inactive
3,O=C(CCN1CCN(c2ccc([N+](=O)[O-])cc2)CC1)c1ccc(Cl)cc1,inactive
4,COC(=O)c1cc(CNC(=O)CCCSc2ccccc2)ccc1OC,inactive
5,CN1C[C@@H]2C[C@H]1CN2c1cc2c(cc1F)c(=O)c(C(=O)O)cn2C1CC1,inactive
6,CC(C)Cc1cc(C(=O)NCCCN2CCOCC2)no1,inactive
7,CCOC(=O)N1CCN(CCC(=O)c2ccc(Br)cc2)CC1,inactive
8,COc1ccccc1NS(=O)(=O)c1cc(NC(=O)Nc2cccc(C)c2)ccc1N1CCCCC1,inactive
9,COc1ccc(NC(=O)NC2(C(=O)N3CCOCC3)CCCCC2)cc1,inactive
10,CCCn1c(=O)c(C(=O)Nc2ccccc2C(=O)OCC)c(O)c2ccccc21,inactive
11,O=C(Cn1c(=O)c2c3c(sc2n(Cc2ccccc2)c1=O)CCCC3)NCCO,inactive
12,CCOC(=O)Cn1c2ccccc2n2nc(CCC(=O)O)c(=O)nc12,inactive
13,CC(c1cc2ccccc2s1)N(O)C(N)=O (stereo not given),inactive
14,COc1ccc(OC)c(C(c2c(C)[nH][nH]c2=O)c2c(C)[nH][nH]c2=O)c1,inactive
15,O=C(CC(Sc1ccc(Br)cc1)C(=O)O)c1ccc(F)cc1 (stereo not given),inactive
16,CCOC(=O)N1CCN(C(=O)c2oc3ccc(S(=O)(=O)N(CC)CC)cc3c2C)CC1,inactive
17,O=C(Nc1nnc(SCc2ccc(F)cc2)s1)c1ccc2c(c1)C(=O)N(c1ccccc1Cl)C2=O,inactive
18,CN(C)CCCOc1ccc2c(c1)Sc1ccccc1CC2=O,inactive
19,CCOC(=O)c1sc(NC(=O)Nc2ccc(Cl)cc2)nc1C,inactive
20,O=C(CSc1nc(O)cc(=O)n1-c1ccccc1)c1ccc(Br)cc1,inactive

row,Structure (SMILES),outcome
1,CCc1ccc(NC(=O)CSc2nc(O)cc(=O)n2C2CCCC2)cc1,inactive
2,Cc1c(F)cccc1NS(=O)(=O)c1ccc2c(c1)c(C)cc(=O)n2C,inactive
3,COCC(=O)Nc1cccc2ccccc12,inactive
4,CN(C)C(CNc1ncnc2sc3c(c12)CCCCC3)c1ccco1 (stereo not given),inactive
5,O=C(Nc1cc(Br)ccc1O)c1cc(-c2ccccc2)on1,inactive
6,CCC(=O)Nc1ccc(-c2cc(-c3ccccc3)nc(-c3ccc(NC(=O)CC)cc3)n2)cc1,inactive
7,CCOC(=O)N1CCN(CC(=O)N2c3ccccc3Sc3ccccc32)CC1,inactive
8,CC(c1ccccc1)c1nnc(NC(=O)Nc2ccccc2F)s1 (stereo not given),inactive
9,Cc1cc2c(c(=O)n1Cc1ccccc1)C1O[C@](c3ccsc3)(Cc3cc(C#N)ccc31)O2,inactive
10,CN1CCN(CC(=O)c2ccccc2F)CC1,inactive
11,O=C(c1cc2c(=O)n3ccccc3nc2s1)N1CCOCC1,inactive
12,C=C1CCC[C@]2(C)C[C@H]3OC(=O)C(CNCCN(CC)CC)[C@H]3CC12 (stereo not given in full),inactive
13,CCc1nnc(NC(=O)C2(C)COC(c3ccc(OC)cc3)OC2)s1 (stereo not given),inactive
14,O=C(NC(=S)Nc1ccccc1)c1cc(-c2ccccc2)nc2ccccc12,inactive
15,CC(CC(=O)Nc1nc2ccccc2[nH]1)n1ccnc1 (stereo not given),inactive
16,COc1ccc(-c2csc(NC(=S)NC(=O)/C=C/c3ccc(C(C)C)cc3)n2)cc1OC,inactive
17,N#Cc1ccc(Cl)cc1NC(=O)CNCc1cccs1,inactive
18,Cc1cc(N2CCOCC2)nc2ccc(Cl)cc12,inactive
19,O=C(/C=C/c1ccccc1)Nc1nnc(SCC(=O)c2ccc3ccccc3c2)s1,inactive
20,O=S(=O)(Nc1cccc(-c2cn3cccnc3n2)c1)c1ccccc1,inactive
